Many of the other results were omitted from the sample, so hits are more common in it than they were.
RE007 growth inh: less growth of the S. pombe RE007 Vpr strain. S. pombe RE007 Vpr strain, BacTiter-Glo ATP luminescence, 24 h. Potency, µM (doses to about 92.2 µM), without a hit: at the top dose activity change, negative = less growth, hits mostly inhibitors. 0.21% of 360,000 active. AID 651644; active = well fitted falling curve with a large enough effect; inconclusive = small, poorly fitted or top-dose-only effect; inactive = no such curve, though single readings can be large or run the other way; note: potency is the fitted concentration of half-maximal effect; % is set by controls: 0 for no effect and ±100 for the full control effect; nearly all actives have a fitted effect of over 50% in size
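Fission yeast strain RE007, carrying one chromosomally integrated HIV-1 vpr copy, was seeded at OD 0.01 in PMG+AL medium with 23 nL pinned compound. After 24 h at 30 °C and 99% humidity, viability was read by BacTiter-Glo luminescence.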
CHX counter: affects cycloheximide protein synthesis inhibition readout, counter-screen; max response, %; 12% of 300,000 active; AID 2314; cell reporter, cycloheximide protein synthesis inhibition counterscreen; in the data active = max response mostly above about 13%, no sharp cut-off; inactive = mostly below about 14%; note: read at 38.3 µM for the half of the compounds with a filed dose; 0% is about no effect
Shiga toxin inh: Shiga toxin inhibition | 9.2% of 290,000 active | inhibition, % at 38.7 µM | AID 2315 | Vero cells, Shiga toxin protein synthesis inhibition reporter; in the data active = inhibition mostly above about 28%, no sharp cut-off; inactive = mostly below about 43%; note: 0% is about no effect
Tb PYK inh: inhibitors of Trypanosoma brucei pyruvate kinase; 0.12% of 410,000 active; Potency, µM (highest dose often 76.8 µM), without a hit: at the top dose activity, negative = inhibition, usual class: inhibitors; TbPYK enzyme, Kinase-Glo Plus ATP luminescence, 45 min; AID 624173; Q57TT1; note: potency is the fitted concentration of half-maximal effect; % is set by controls: 0 for no effect and ±100 for the full control effect; nearly all actives have a fitted effect of over 50% in size
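Glycolytic pyruvate kinase of T. brucei was incubated with substrate, test compound and 130 uM ADP for 45 minutes at room temperature. Luminescent Kinase-Glo Plus signal was measured after 10 minutes.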
Giardia FBPA inh: blocks Giardia fructose-bisphosphate aldolase activity. A8B2U2. purified Giardia FBPA. Potency, µM (series often up to 59.6 µM), without a hit: at the top dose activity, negative = inhibition, most hits filed as inhibitors. 0.71% of 290,000 active. AID 2451; note: potency is the fitted concentration of half-maximal effect; % is set by controls: 0 for no effect and ±100 for the full control effect; nearly all actives have a fitted effect of over 55% in size
Target sequence (A8B2U2 whole entry, looked up): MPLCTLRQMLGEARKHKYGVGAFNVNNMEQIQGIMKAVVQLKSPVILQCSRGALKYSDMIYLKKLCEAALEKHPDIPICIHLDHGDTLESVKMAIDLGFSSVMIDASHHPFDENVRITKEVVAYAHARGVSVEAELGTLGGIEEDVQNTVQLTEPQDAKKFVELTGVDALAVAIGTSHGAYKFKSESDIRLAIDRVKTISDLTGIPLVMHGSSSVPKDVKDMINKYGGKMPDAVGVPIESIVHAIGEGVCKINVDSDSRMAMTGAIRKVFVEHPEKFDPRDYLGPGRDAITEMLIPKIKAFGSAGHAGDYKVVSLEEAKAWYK
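Giardia FBPA (40 nM reagent) was preincubated 10 min at RT with compound (up to 57.5 uM final), then substrate plus GAPDH/TPI/NAD/arsenate coupling system with diaphorase/resazurin was added; resorufin fluorescence (525/598 nm) was read after 20 min.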
LmPK inhibitor: inhibitors of Leishmania mexicana pyruvate kinase; Q27686; purified LmPK, Kinase-Glo ATP luminescence, 1 h; Potency, µM (series often up to 57.5 µM), for the others: at the highest dose activity change, negative = inhibition, usual class: inhibitors; 0.37% of 290,000 active; AID 1721; note: potency is the fitted concentration of half-maximal effect; % is set by controls: 0 for no effect and ±100 for the full control effect
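qHTS format; LmPK 0.1 nM; substrates PEP 0.5 mM and ADP 0.1 mM. One-hour room-temperature incubation, then coupled luciferase luminescence; 0.5 nM enzyme wells mark activation.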
Numbers without * were called inactive; ? = inconclusive; . = not tested or not shown; [ ] = dose if it differs, or a comment. Unless noted, calls come from the whole dose curve; as a rule, active = well fitted curve in the direction sought with a large enough effect; inconclusive = small, poorly fitted or top-dose-only effect, or another doubt; inactive = no such curve, though single readings can be large; an effect the other way counts as inactive or inconclusive.

SMILES	RE007 growth inh	CHX counter	Shiga toxin inh	Tb PYK inh	Giardia FBPA inh	LmPK inhibitor
O=C1NC(=O)N(Cc2ccccc2)C(=O)/C1=C\N1CCCc2ccccc21	-6%	28*	65	-4%	?	1%
O=C(O)c1ccccc1NN=Cc1ccccc1	-2%	.	.	0%	.	.
Cc1cc(C)nc(N(C#N)CC(=O)c2ccccc2)n1	8%	37*	48*	1%	-3%	-18%
Cc1c(C(=O)NCc2ccco2)sc2nc(-c3ccccc3)cn12	-5%	54*	66*	0%	6%	-2%
CCc1ccccc1NC(=O)c1ccc(-c2csc(C)n2)cc1	-14%	27*	53*	-5%	-3%	3%
Cn1ccnc1SCC(=O)c1ccc(OC(F)F)cc1	6%	33*	78*	11%	-10%	-7%
CCN(CC)c1ccc(NC(=O)Nc2ccc(C(C)=O)cc2)cc1	-6%	13	42	-21%	1%	4%
CC1=CC(=O)OC1Cc1ccc2ccccc2n1 (stereo not given)	.	.	.	.	-13%	.
Cc1nc2cc3nc(C)sc3cc2s1	-10%	36*	109*	-26%	-29%	-10%
CC(C)(CNc1ccc([N+](=O)[O-])cc1C#N)N1CCOCC1	-17%	-1	5	-1%	13%	-4%
COc1ccccc1CNC(=O)C1CC(c2ccccc2C(F)(F)F)=NO1 (stereo not given)	3%	-2	3	0%	6%	6%
O=C(O)c1ccccc1NN=C1CCCCC1	4%	57*	110*	0%	-9%	0%
CC(NC(=O)Cc1cc(F)cc(F)c1)C(=O)NC(C(=O)OC(C)(C)C)c1ccccc1 (stereo not given)	.	1	-8	.	-5%	.
CSc1nc2ccc(NC(=O)c3cc4ccccc4o3)cc2s1	0%	30*	70*	1%	-5%	-12%
COc1ccc(OCC(=O)Nc2ccc3oc(=O)ccc3c2)cc1	9%	0	-15	-4%	.	-1%
O=C(Nc1cc(Cl)cc(Cl)c1)c1cccnc1	-28%	-3	.	-5%	6%	9%
CCOc1ccccc1C(=O)Nc1c(NC)c2ccccc2oc1=O	.	.	.	2%	.	.
CC(C)Sc1nc(SCC(=O)O)c2c3c(sc2n1)COC(C)(C)C3	-1%	43*	54*	4%	8%	-1%
Cc1nc(N)nc(Nc2ccc(C#N)cc2)c1Br	5%	-2	20	0%	-1%	-2%
Cc1noc(NS(=O)(=O)c2ccc(N/C=C\C(=O)c3ccc4c(c3)OCO4)cc2)c1C	?	37*	72*	-2%	15%	-2%
O=c1c(-c2ccc(F)cc2)nc2cncnc2n1Cc1ccc(F)cc1	.	.	.	.	10%	.
O=C(O)CCC(=O)Nc1ccc(C(=O)OCC(=O)c2ccc(Cl)cc2)cc1	-1%	15*	79	-2%	5%	3%
COc1cccc(NC(=O)C2CC(=O)N(c3ccc(Br)cc3)C2)c1 (stereo not given)	.	.	.	3%	.	.
C[C@H]1CN=C2N(CCNC(=O)CCC3CCCCC3)[C@H](Cc3ccc(O)cc3)CN21	-15%	1	-14	-13%	4%	0%
Cc1cc(C)cc(OCC(=O)O/N=C(\N)c2ccccc2Cl)c1	-16%	16	32	-5%	3%	-1%
SMILES	RE007 growth inh	CHX counter	Shiga toxin inh	Tb PYK inh	Giardia FBPA inh	LmPK inhibitor
CCOC(=O)Cc1nc2ccccc2o1	.	15*	53	.	-1%	-1%
Cc1ccccc1NC(=O)c1ccc([N+](=O)[O-])o1	-29%	30*	45*	0%	-9%	1%
CCn1cc(SCC(=O)NCC2CCCO2)c2ccccc21 (stereo not given)	-1%	6.6*	3	-10%	6%	-1%
CC1CCN(c2ccc(NC(=O)c3cccnc3)cc2)CC1	4%	33*	55*	-4%	-18%	-7%
O=C(N/N=C/c1c(O)ccc2ccccc12)c1[nH]ncc1Br	-12%	44*	82*	-1%	-22%	0%
CSc1nnc(-c2cccs2)n1C	?	0	-6	7%	5%	-12%
CC(OC(=O)/C=C/c1ccc2ccccc2n1)C(=O)N(C)c1ccccc1 (stereo not given)	39%	.	.	-1%	.	.
O=C(CNC(=O)c1ccccc1F)NC1=NCCS1	4%	9	22	-8%	.	-7%
C[C@@]12CCC3c4ccc(OC5C=CC(c6ccccc6)OC5CO)cc4CCC3C1CCC2=O (stereo not given in full)	.	.	.	.	-4%[12.9 µM]	.
COc1cc(SC)ccc1C(=O)Nc1ccc(S(=O)(=O)Nc2nccc(C)n2)cc1	.	.	.	-6%	.	.
COc1ccc(S(=O)(=O)NCC(c2cccs2)S(=O)(=O)c2ccccc2)cc1OC (stereo not given)	.	.	.	-6%	.	.
COc1ccc(Nc2oc(-c3ccccc3)nc2C#N)cc1	6%	14*	70*	-1%	0%	-2%
Cc1ccc2oc(-c3cccc(NC(=O)c4ccc(Br)o4)c3)nc2c1	-2%	26*	38	-3%	0%	-8%
CC(C)(C)OC(=O)N1CCC(c2c(C(=O)N3CCC(c4ccccc4)C3)cnn2-c2cccc(Cl)c2)CC1 (stereo not given)	.	.	.	5%	.	.
C=CCn1c(C)cc(C(=O)COC(=O)c2ccc3c(c2)NC(=O)CS3)c1C	19%	18*	39*	-10%	-18%	-1%
Cc1cc(C)cc(NC(=O)Cn2c(=O)n(-c3cc(C)cc(C)c3)c(=O)c3oc4ccccc4c32)c1	.	.	.	1%	.	.
CC1CN(Cc2c(O)ccc3c2oc(=O)c2ccccc23)CC(C)O1 (stereo not given)	5%	6	-9	?	16µM*	-1%
Cc1[nH]c2ccc(C(=O)N3CCC(C(N)=O)CC3)cc2c1C	9%	.	.	2%	.	.
COc1ccccc1N1CCN(S(=O)(=O)c2c(C)sc3ncn(CC(=O)Nc4ccc(C)cc4Br)c(=O)c23)CC1	.	.	.	0%	.	.
Cc1nc(N)sc1C(=O)N/N=C/c1c[nH]c2ccccc12	-3%	21*	38	7%	-14%	3%
CC(C(=O)NCc1cccc(Br)c1)n1ncn2cccc2c1=O (stereo not given)	.	.	.	-4%	.	.
Cc1ccccc1CNC(=O)c1c(C)oc2c1C1=NCCN1C=N2	.	.	.	-3%	.	.
O=C(CSc1nnc(NC(=O)c2ccco2)s1)Nc1cccc(F)c1	-19%	32*	78*	3%	.	-2%
Cc1cc(Nc2ccc3c(c2)OCCO3)c2cc(Cl)ccc2n1	-8%	68*	79*	-1%	-16%	0%
COc1ccc(CCNc2nc(-c3cccnc3)nc3ccccc23)cc1OC	-13%	7	-2	4%	5%	-4%
COc1ccc2nc(NC(=O)CCNC(=O)c3ccco3)sc2c1	-4%	.	.	-4%	.	.
CN(C)c1ccc(/C=c2\sc3n(c2=O)CCCN=3)cc1	0%	25*	13	-17%	0%	?
COc1cccc(CNC(=O)c2cc(-c3ccc(Cl)cc3)n[nH]2)c1	.	.	.	1%	.	.
